# Paper PMC9838217, “Structure of SALL4 zinc finger domain reveals link between AT-rich DNA binding and Okihiro syndrome”
# Substitutions are numbered along the chain they refer to.
# Assays:
# Assay in all cases: HT-SELEX; high values mean tight binding
# Settings in all cases: protein: recombinant; vector His6-GST; dsDNA, one strand shown
# [1] = target: T1, SALL4 ZFC4 WT (HT-SELEX) (Mus musculus, UniProt Q8BX22 870-940)
# T1 sequence: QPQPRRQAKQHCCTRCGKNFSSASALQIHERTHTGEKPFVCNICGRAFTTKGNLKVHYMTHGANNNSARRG
# Procedure, shortened: (§1)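 Purified recombinant mouse SALL4 zinc finger cluster 4 (residues 870–940, 1 µg) and library DNA (1.5 µg first cycle, 200 ng later) were incubated for 10 min at room temperature in 100 µl of 10 mM Tris–HCl pH 7.5, 50 mM NaCl, poly(dI-dC) and DTT. After Ni2+ bead capture and up to 6 triplicate cycles of selection, DNA was MiSeq-sequenced and scanned for 6-mers. Binding signal is the fold change in each canonical k-mer's read fraction relative to the initial random library.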
# [2] = target: T2, SALL4 ZFC4 R900W (HT-SELEX) (Mus musculus, UniProt Q8BX22 870-940, R900W)
# T2 sequence: T1 sequence with R31W
# Procedure, shortened: as §1
# [3] = target: T3, SALL4 ZFC4 G921D (HT-SELEX) (Mus musculus, UniProt Q8BX22 870-940, G921D)
# T3 sequence: T1 sequence with G52D
# Procedure, shortened: as §1
sequence,measurement,setting,value
GCATAC,binding signal,[1],0.665 ± 0.00696 fold-change vs cycle 0
same,binding signal,[2],0.738 ± 0.0335 fold-change vs cycle 0
same,binding signal,[3],0.819 ± 0.0421 fold-change vs cycle 0
CAATCA,binding signal,[1],1.31 ± 0.0592 fold-change vs cycle 0
same,binding signal,[2],1.41 ± 0.0553 fold-change vs cycle 0
same,binding signal,[3],1.4 ± 0.0622 fold-change vs cycle 0
GAATGC,binding signal,[1],0.632 ± 0.0438 fold-change vs cycle 0
same,binding signal,[2],0.728 ± 0.0366 fold-change vs cycle 0
same,binding signal,[3],0.816 ± 0.0183 fold-change vs cycle 0
AATGAC,binding signal,[1],1.18 ± 0.09 fold-change vs cycle 0
same,binding signal,[2],1.36 ± 0.06 fold-change vs cycle 0
same,binding signal,[3],1.3 ± 0.105 fold-change vs cycle 0
CAGGGA,binding signal,[1],0.492 ± 0.0092 fold-change vs cycle 0
same,binding signal,[2],0.57 ± 0.0327 fold-change vs cycle 0
same,binding signal,[3],0.629 ± 0.0495 fold-change vs cycle 0
CATCTA,binding signal,[1],1.33 ± 0.0229 fold-change vs cycle 0
same,binding signal,[2],1.41 ± 0.0368 fold-change vs cycle 0
same,binding signal,[3],1.38 ± 0.068 fold-change vs cycle 0
